Experimental data from PubChem BioAssay AID651819 (National Center for Advancing Translational Sciences (NCATS), 2012).
Hit rate of the full screen: of about 360,000 compounds, about 1,100 (0.31%) were called active. The list comes from a sample in which actives are over-represented; it also holds similar structures and randomly drawn compounds. A number with no mark means an inactive call. Cut-off read from the data, not from the text of the source: active = activity change below about -30%; inactive = the rest.

What follows are compounds tested on cytosolic chaperonin (CCT/TRiC complex) (assay: High-Throughput Screening for Modulators of Cytosolic Chaperonin Activity). Conditions: purified chaperonin ATPase assay, HTRF ADP detection, 30 min; hits give low values.
Outline: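 We incubate TRiC, 40 or 20 nM final, with library compounds at 76 uM and 10 uM ATP for 30 min at 37 °C. ADP formed is detected with Transcreener HTRF reagents after 30 min at room temperature.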
% is set by controls: 0 for no effect and ±100 for the full control effect.

Compound | activity change
CC(NS(=O)(=O)c1ccc(Cl)cc1)C(=O)Nc1ccc2c(c1)OCCO2 (configuration not stated) | -38.5% (active)
CSc1nnc2c(n1)OC(c1cn(C)c3ccccc13)N(C(C)=O)c1ccccc1-2 (configuration not stated) | -0.161%
COc1ccc(-c2nc(CS(=O)(=O)CC(=O)NCc3cccc(Br)c3)c(C)o2)cc1 | -0.857%
Cc1ccc(S(=O)(=O)NCC(=O)Nc2ccc3c(c2)OCCO3)cc1 | -2.11%
COC(=O)[C@@H](NC(=O)NCc1cccc(OC)c1)C(C)C | -2.29%
Cc1ccc2c(c1)c1ncnc(N3CCc4ccccc4C3)c1n2C | 1.95%
CCCN(C(=O)COC(=O)CNS(=O)(=O)c1ccc(NC(C)=O)cc1)C1CCS(=O)(=O)C1 (configuration not stated) | -0.677%
COc1cc(C=O)ccc1Oc1nnnn1-c1ccccc1 | 0.228%
COc1ccc(CCNS(=O)(=O)c2ccc(C(=O)NCc3ccco3)cc2)cc1OC | -2.3%
O=C(Cn1nc([N+](=O)[O-])nc1Br)NC1CCCCC1 | -63% (active)
O=C(CCCCCn1c(=S)[nH]c2cc3c(cc2c1=O)OCO3)N1CCN(c2ccc(F)cc2)CC1 | -31.7% (active)
O=C(CCC(=O)c1cccs1)NC1CCCCCC1 | 0.811%
S=c1nccc(-c2cc(Cl)sc2Cl)[nH]1 | -49.1% (active)
CC(=O)c1c(C)c[nH]c1C | 0.144%
CS(=O)(=O)N(Cc1nc2sc3c(c2c(=O)[nH]1)CCCC3)C1CCCCC1 | -3.6%
COc1cccc(C(NC(C)=O)c2nc(-c3cnc4ccccc4c3)cs2)c1 (configuration not stated) | 0.873%
CCOC(=O)c1c(CN2CCOCC2)n(-c2ccccc2)c2ccc(O)cc12 | -1.1%
COc1cc(Cl)c(C)cc1NC(=O)CSc1nnc(-c2ccco2)n1CC(C)C | -2.06%
COc1cccc(-c2nn(-c3ccccc3)cc2/C=C(\C#N)C(=O)NCCCn2ccnc2)c1 | -0.966%

Compound | activity change
C=CCOc1ccc(/C=N/NC(=O)C(C)Sc2ccccn2)cc1OCC (configuration not stated) | -2.2%
COc1ccc(NC(=O)C2CCC(CNS(=O)(=O)c3csc(C(N)=O)c3)CC2)cc1OC (configuration not stated) | -80.6% (active)
COc1cccc(C(=O)NCCS(=O)(=O)NCC2CCCO2)c1 (configuration not stated) | -0.161%
CCCc1ccc(OCC(O)CN2CCN(C(=O)OCC)CC2)cc1 (configuration not stated) | 0.305%
CC(C)(C)OC(=O)CNC(=O)c1[nH]cnc1C(=O)N[C@@H](CCCCN)C(=O)OC(C)(C)C | 0.783%
COc1ccc(C2N=C(N)N=C(N)N2c2ccccc2)cc1OC (configuration not stated) | -35.3% (active)
Cc1nn(-c2ccccc2)c2sc(C(=O)N(Cc3ccco3)C(C)C(=O)NC(C)(C)C)cc12 (configuration not stated) | 1%
Cc1ccc(C)c(OCCC(=O)OCC(=O)c2ccc3c(c2)NC(=O)CO3)c1 | -8.24%
COc1ccc(S(=O)(=O)N2CCOC2CNC(=O)C(=O)NCc2ccncc2)cc1OC (configuration not stated) | 0.662%
Nc1nonc1-n1nnc(C(=O)N/N=C/c2cc(Br)ccc2O)c1CSC1=NCCS1 | 1.21%
CCOc1cccc(NC(=O)Cn2nc(-c3ccc4c(c3)OCCO4)ccc2=O)c1 | 2.22%
O=C(CCc1nnc2ccc(NCc3ccco3)nn12)Nc1cc(F)ccc1F | -33.9% (active)
O=C(Nc1cc(-c2nc3ncccc3o2)ccc1Cl)c1ccco1 | -2.43%
CCOc1ccccc1NC(=O)CCc1nnc2ccc(NCc3ccco3)nn12 | 1.37%
Cc1cc(C)n2nc(C(=O)Nc3cccc(S(=O)(=O)N4CCOCC4)c3)nc2n1 | -34.4% (active)
Cc1ccc(-n2ncc3c2CC(C)(C)CC3NC(=O)Cc2c(C)noc2C)cc1 (configuration not stated) | 1.55%
COc1ccc(CCNS(=O)(=O)c2ccc(F)cc2)cc1OC | -67.3% (active)
COc1ccc(CCNC(=O)CS(=O)(=O)Cc2nc(-c3ccc(C)cc3)oc2C)cc1OC | -1.25%
COc1ccc(C(O)c2nc(-c3ccc4c(c3)OCO4)cs2)cc1 (configuration not stated) | -0.395%

Compound | activity change
COc1ccc(C2=NOC3(CC(=O)N(c4ccc(Cl)cc4)C3=O)C2)c(OC)c1 (configuration not stated) | 1.68%
CC(=O)c1cc2c(cc1NC(=O)Cn1nc(-c3ccc(F)cc3)ccc1=O)OCO2 | -31.8% (active)
CC(C)CNC(=O)COC(=O)c1ccccc1OCC(=O)Nc1ccc(Br)cc1 | 0.0186%
COc1ccc(NC(=O)CC(NC(C)c2ccccc2)C(=O)O)cc1 (configuration not stated) | -0.408%
Cc1ccc(-c2nn(-c3ccccc3)cc2/C=C/C(=O)Nc2cccc(S(N)(=O)=O)c2)cc1 | 0.245%
CN1CCN(c2cc3c(cc2F)c(=O)c(C(=O)O)cn3CCF)CC1 | -35.1% (active)
C=CCNc1nc(N)c([N+](=O)[O-])c(NC2CCCCC2)n1 | -43.9% (active)
COc1ccc(CCNS(=O)(=O)c2ccc(Cl)s2)cc1OC | -1.56%
NC1=NC(c2ccc([N+](=O)[O-])cc2)N(c2ccc(F)cc2)C(N)=N1 (configuration not stated) | 1.53%
CCOC(=O)N/N=C1\CC(C)S(=O)(=O)c2ccc(Cl)cc21 (configuration not stated) | -3.43%
CC(=O)Nc1ccc(NC(=O)C(NS(=O)(=O)c2ccc3c(c2)OCCO3)C(C)C)cc1 (configuration not stated) | -1.81%
Cc1ccccc1NC(=O)c1cc(S(=O)(=O)N2CCOCC2)cs1 | -3.83%
COc1ccc2c(c1)C(=O)CC(c1ccccc1)O2 (configuration not stated) | 0.324%
Cc1ccc2[nH]c(=O)c(CN(C)S(=O)(=O)c3cccc4nonc34)cc2c1 | -2.6%
Cc1ccc(-c2cc(C(F)(F)F)n3ncc(C(=O)N4CCCCC4c4cccnc4)c3n2)cc1 (configuration not stated) | -3.01%
O=C(NCCCN1CCCCC1)c1ccc2c(c1)NC(=O)C(N1CCOCC1)S2 (configuration not stated) | -0.706%
CN(C(=O)CC(NC(=O)c1ccccc1)(c1ccccc1)c1ccccc1)c1ccccc1 | -1.61%
C[C@H]1Cn2cnc(C(=O)N[C@H](C)c3ccccc3)c2C(=O)N1 | -0.974%
Cc1c(C(=O)Nc2cccc(S(=O)(=O)N3CCOCC3)c2)oc2ccccc12 | -1.92%
